Results reported in PubChem BioAssay (Tox21).
Results filed as inconclusive are left out. Calls of active or inactive are those of the source. The call rests on the fitted dose curve.

Each molecule was assayed against Thyrotropin receptor (Homo sapiens) (UniProt P16473) (assay: qHTS assay to identify small molecule antagonists of the thyroid stimulating hormone receptor (TSHR) signaling pathway (AID 1259385; further: nearly all actives have a fitted effect of over 20% in size)). Settings: TSHR-HEK293 cAMP HTRF, TSH-stimulated antagonist mode; series mostly up to 92.4 µM; activity change, negative = inhibition: at the top concentration.
Method in brief: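 TSHR-HEK293 cells were plated and held 18 h at 37C/5% CO2, then given compound plus Ro20-1724 and stimulated with TSH at 1.5 ng/mL final. After 30 min at room temperature, cAMP was detected with cAMP-d2/anti-cAMP-cryptate (1 h) by fluorescence.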
On the % scale 0 is the no-effect control and ±100 the full control effect.

Chain of Thyrotropin receptor (Homo sapiens) (P16473 whole entry, looked up): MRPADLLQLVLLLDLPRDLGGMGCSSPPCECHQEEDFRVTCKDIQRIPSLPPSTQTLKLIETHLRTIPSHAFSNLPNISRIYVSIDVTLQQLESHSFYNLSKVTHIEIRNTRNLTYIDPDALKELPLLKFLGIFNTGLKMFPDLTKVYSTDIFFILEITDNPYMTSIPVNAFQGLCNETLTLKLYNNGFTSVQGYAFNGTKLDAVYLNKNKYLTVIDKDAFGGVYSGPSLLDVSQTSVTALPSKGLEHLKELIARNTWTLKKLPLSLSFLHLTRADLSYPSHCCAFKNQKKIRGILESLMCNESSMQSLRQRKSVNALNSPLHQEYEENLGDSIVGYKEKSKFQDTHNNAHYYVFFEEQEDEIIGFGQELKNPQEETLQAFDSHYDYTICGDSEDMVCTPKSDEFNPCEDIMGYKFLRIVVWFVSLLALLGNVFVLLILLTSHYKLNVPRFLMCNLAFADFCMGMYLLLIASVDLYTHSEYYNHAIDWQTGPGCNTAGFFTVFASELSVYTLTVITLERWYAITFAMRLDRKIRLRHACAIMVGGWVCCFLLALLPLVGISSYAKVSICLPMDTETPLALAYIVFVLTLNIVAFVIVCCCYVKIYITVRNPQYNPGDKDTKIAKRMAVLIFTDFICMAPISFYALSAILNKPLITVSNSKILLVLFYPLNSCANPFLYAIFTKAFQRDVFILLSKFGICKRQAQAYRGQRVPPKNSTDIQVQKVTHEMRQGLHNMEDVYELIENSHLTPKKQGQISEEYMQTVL

Row | SMILES | activity change, negative = inhibition
1 | C[C@]12C=CC(=O)C=C1[C@@H](F)C[C@@H]1[C@@H]2[C@@H](O)C[C@@]2(C)[C@H]1CC[C@]2(O)C(=O)CO | 3.02% [at 42.5 µM] (inactive)
2 | CCCCCCCCCCCCCC(=O)OCC | 1.33% (inactive)
3 | CCN1CCN(C(=O)N[C@@H](C(=O)N[C@@H]2C(=O)N3[C@@H]2SC(C)(C)[C@H]3C(=O)O)c2ccccc2)C(=O)C1=O | -0.661% [at 42.5 µM] (inactive)
4 | CC(=O)O[C@@H]1CC2C3CCc4cc(OC(=O)c5ccccc5)ccc4C3CCC2(C)[C@H]1OC(C)=O (stereo partly drawn) | 4.91% [at 42.5 µM] (inactive)
5 | CCCCCCCCCCCCCCCCN(C)C | 1.02% [at 8.39 µM] (inactive)
6 | CC/C=C\CCCCCCCCCCOC(C)=O | -1.36% (inactive)
7 | CCOC(=O)[C@H](CCc1ccccc1)N[C@H]1CS[C@H](c2cccs2)CN(CC(=O)O)C1=O | -0.264% [at 42.5 µM] (inactive)
8 | CN(C)CCC[C@@]1(c2ccc(F)cc2)OCc2cc(C#N)ccc21 | -0.348% [at 42.5 µM] (inactive)
9 | N=C(N)S(=O)O | 0.513% (inactive)
10 | CCCCN1C(=O)c2ccccc2C1=O | 1.22% (inactive)
11 | CC(C)(O)CCCC1=CCC(C=O)CC1 (stereo not drawn) | 1.57% (inactive)
12 | CCCCOCCCC | -1.72% (inactive)
13 | COc1ccccc1N1CCN(CC(O)COc2cc(OC)c(OC)c(OC)c2)CC1 (stereo not drawn) | 1.44% [at 42.5 µM] (inactive)
14 | COCc1nnc(-c2ccc[n+]([O-])c2)n1-c1c(Cl)c(Cl)cc2[nH]c(=O)c(=O)[nH]c12 | 0.467% (inactive)
15 | CC1(C)S[C@@H]2[C@H](NC(=O)Cc3ccccc3)C(=O)N2[C@H]1C(=O)O (tested in a mixture with another compound) | 4.73% [at 42.5 µM] (inactive)
16 | CC(C)(C)C(=O)CCc1ccc(Cl)cc1 | -5.39% (inactive)
17 | Cc1ccc(Br)cc1 | 3.08% (inactive)
18 | CC(O)C(CO)C(C)O (stereo not drawn) | 4.4% (inactive)
19 | Nc1cc(S(=O)(=O)O)ccc1O | 4.89% (inactive)

Row | SMILES | activity change, negative = inhibition
20 | CCCCC(CC)COC(=O)CC#N (stereo not drawn) | -0.553% (inactive)
21 | COc1cc(S(N)(=O)=O)cc(C(=O)O)c1OC | -1.47% [at 42.5 µM] (inactive)
22 | CCN1CCN(C(=O)N[C@@H](C(=O)N[C@@H]2C(=O)N3C(C(=O)O)=C(CSc4nnnn4C)CS[C@H]23)c2ccc(O)cc2)C(=O)C1=O | -1.66% [at 42.5 µM] (inactive)
23 | O=C(CCBr)N1CCN(C(=O)CCBr)CC1 | 4.09% [at 42.5 µM] (inactive)
24 | CC/C=C\CCOC(=O)c1ccccc1 | -7.12% (inactive)
25 | CCNC(=O)C(C)OC(=O)Nc1ccccc1 (stereo not drawn) | -2.54% (inactive)
26 | CC(=O)c1ccc2ccc3ccccc3c2c1 | 1.13% (inactive)
27 | CN(C)CCc1c[nH]c2ccc(C[C@H]3COC(=O)N3)cc12 | 2.42% [at 42.5 µM] (inactive)
28 | C=CCCCCCCCCCCCCCC | 0.749% [at 19 µM] (inactive)
29 | COC(=O)c1ccc(C(=O)O)cc1 | -0.41% (inactive)
30 | CCCCCCCCCCCCCCBr | -0.0937% (inactive)
31 | CC(C)C[P+](C)(CC(C)C)CC(C)C | -0.91% (inactive)
32 | O=C(O)/C=C(\CC(=O)O)C(=O)O | -1.37% [at 42.5 µM] (inactive)
33 | CCC(C)c1nccnc1OC (stereo not drawn) | -0.33% (inactive)
34 | N#CC1(N)CCCCC1 | -2.65% (inactive)
35 | Cc1ccc(OC(=O)CC(C)C)cc1 | -5.79% (inactive)
36 | CCCC(=O)OC | 1.96% (inactive)
37 | CC(CC(=O)Cl)CC(C)(C)C (stereo not drawn) | 3.42% (inactive)
38 | CCC(C)SSC(C)CC (stereo not drawn) | 0.168% (inactive)
